Only some compounds are listed: those with a hit (about 15% of all), similar ones and a draw of the others.
DT40 TDP1 no CPT – qHTS for Inhibitors of human tyrosyl-DNA phosphodiesterase 1 (TDP1): qHTS in cells in absence of CPT | Potency, µM (top dose mostly 46.2 µM), most hits filed as inhibitors | DT40 Tdp1-/- hTDP1 cells, no CPT, ATP luminescence, 48 h | hit rate 15% among 420,000; also: nearly all actives have a fitted effect of over 55% in size
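Growth of hTDP1-complemented DT40 Tdp1-knockout cells is measured by ATP luminescence after at least 48 hr compound exposure at 37 °C, with DMSO substituting for the 20 nM CPT used in the parallel screen.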
VP16 counter – Gal4-VP16 reporter inhibition counter-screen. Drosophila S2 Gal4-VP16 UAS-luciferase, luminescence, 20 h. Potency, µM (doses to about 53.6 µM), usual class: inhibitors. hit rate 3.5% among 310,000;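 also: Gal4-VP16 expression switched on by copper sulfate through the metallothionein promoter; nearly all actives have a fitted effect of over 50% in size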
ELG1 DNA repair – ELG1-dependent DNA repair inhibition; HEK293T ELG1-luciferase reporter, luminescence, 16 h; DNA damage induced by 5-fluorouridine; Potency, µM (highest dose often 46.1 µM), actives largely listed as inhibitors; hit rate 2.3% among 330,000; also: nearly all actives have a fitted effect of over 55% in size
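HEK293T cells expressing luciferase-tagged ELG1 (2,000/well) received 5-Fluorouridine plus compound or DMSO for 16 hr at 37 °C. Luciferase was read by ONE-Glo luminescence after 30 min at room temperature.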
TDP1 cell CPT – growth inhibition of DT40 Tdp1-/-;hTDP1 cells with camptothecin (screen for TDP1 inhibitors) | chicken DT40 Tdp1-/-;hTDP1 cells + 20 nM CPT, ATP luminescence, 48 h | Potency, µM (titrated, usually from 46.2 µM), usual class: inhibitors | hit rate 12% among 420,000 | AID 686979; also: nearly all actives have a fitted effect of over 55% in size
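Chicken DT40 Tdp1-/- cells stably complemented with human TDP1 were seeded at 400 cells/well in medium containing 20 nM camptothecin, exposed to pin-transferred compounds, and grown at 37 °C for at least 48 hr. Viability was read as ATP luminescence.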
12-LOX inh – inhibitors of human 12S-lipoxygenase ALOX12 | purified 12hLO, xylenol orange hydroperoxide absorbance | Potency, µM (doses to about 108 µM), most hits filed as inhibitors | hit rate 1.1% among 580,000
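Purified human 12hLO (150 nM final) in 25 mM Hepes, 0.01% Triton X-100, pH 7.0 was preincubated 15 min at room temperature with compound. Then 40 uM arachidonic acid was added, 30 min. Hydroperoxide was read by Fe-XO absorbance ratio 573/405 nm.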
RORgamma inh – blocks mouse ROR gamma transcriptional activity. P51450. Drosophila S2 Gal4-RORgamma UAS-luciferase reporter, 20 h. Potency, µM (series often up to 53.6 µM), usual class: inhibitors. hit rate 5.4% among 310,000. AID 2551; also: nearly all actives have a fitted effect of over 60% in size
Target sequence (P51450 whole entry, looked up, the tested form may be a part): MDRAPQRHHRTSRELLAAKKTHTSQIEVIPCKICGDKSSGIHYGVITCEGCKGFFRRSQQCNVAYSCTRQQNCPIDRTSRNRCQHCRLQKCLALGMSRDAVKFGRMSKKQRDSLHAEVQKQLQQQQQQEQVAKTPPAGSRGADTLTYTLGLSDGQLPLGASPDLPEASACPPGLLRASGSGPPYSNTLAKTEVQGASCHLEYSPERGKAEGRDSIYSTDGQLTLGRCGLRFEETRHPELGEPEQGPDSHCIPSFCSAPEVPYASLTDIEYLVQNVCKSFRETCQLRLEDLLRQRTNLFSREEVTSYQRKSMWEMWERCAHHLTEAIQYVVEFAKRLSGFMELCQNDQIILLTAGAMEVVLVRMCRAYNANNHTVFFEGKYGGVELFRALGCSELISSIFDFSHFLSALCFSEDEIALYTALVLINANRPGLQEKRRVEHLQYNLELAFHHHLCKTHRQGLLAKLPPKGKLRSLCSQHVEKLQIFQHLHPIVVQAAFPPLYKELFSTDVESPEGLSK
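Compounds are pin-transferred onto Drosophila Schneider cells expressing a copper-inducible Gal4–ROR gamma transactivation domain fusion. After 1 hr, copper sulfate is added to 700 uM final; luciferase is read 20 hr later.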
Numbers stand for hits; 0 = inactive; ? = inconclusive; - = no result given. Calls follow the shape of the dose curve; as a rule, active = well fitted curve in the direction sought with a large enough effect; inconclusive = small, poorly fitted or top-dose-only effect, or another doubt; inactive = no such curve, though single readings can be large; an effect the other way counts as inactive or inconclusive.

SMILES | DT40 TDP1 no CPT | VP16 counter | ELG1 DNA repair | TDP1 cell CPT | 12-LOX inh | RORgamma inh
CCCC(=O)N(CC(=O)Nc1sc(C)c(C)c1C(N)=O)Cc1ccccc1 | 6.5µM | 0 | ? | 12µM | 0 | 0
O=C(Cc1ccc(OC(F)(F)F)cc1)N1CC(CNc2cccnc2)C2(C1)CN(c1ccccc1)C2 (configuration not stated) | - | - | - | - | 0 | -
O=C(CCC1N=C2c3ccccc3N=C(SCc3cccc(Cl)c3)N2C1=O)NCc1cccs1 (configuration not stated) | 21µM | - | - | 12µM | 0 | -
CC(=O)N(C)c1ccc(NC(=S)NC(=O)/C=C/c2ccco2)cc1 | 0 | 0 | ? | 0 | ? | 10µM
CCCCNC(=O)NNC(=O)c1ccco1 | 0 | 0 | 0 | 0 | 0 | 0
Cc1ccc2nc(SCc3nnc(-c4cccs4)o3)[nH]c2c1 | 12µM | 0 | 0 | ? | 0 | 0
CCOC(=O)c1c(NC(=O)CSc2cn(CCNC(=O)c3ccccc3OC)c3ccccc23)sc2c1CCCC2 | 23µM | - | - | ? | 0 | -
CCOc1ccc(S(=O)(=O)[C@H]2CS(=O)(=O)C[C@@H]2N2CCN(c3ncccn3)CC2)cc1 | - | - | - | - | 0 | -
O=C(Nc1cccc(-c2cnc3ccccc3n2)c1)c1cccc(NC(=O)c2ccco2)c1 | 15µM | ? | 10µM | 6.5µM | 0 | ?
CCc1cccc(C)c1NC(=O)c1cc(S(=O)(=O)NCc2ccccc2Cl)ccc1F | 26µM | - | - | 21µM | 0 | -
CCCNC(=O)c1onc(CSc2ccc(F)c(F)c2)c1C(=O)NCCC | ? | - | - | 15µM | 0 | -
O=C1CCCN1CCCN1C(=O)[C@H]2CN(Cc3ccccc3)C[C@H]2C1=O | - | - | - | - | 0 | -
COc1ccccc1NC(=O)CCNS(=O)(=O)c1ccc2c(c1)CC(C)N2C(=O)C1CC1 (configuration not stated) | ? | 0 | 0 | ? | 0 | 0
CCC1CN(C(=O)Nc2cccc(C)c2)c2cc(C)ccc2O1 (configuration not stated) | 20.6µM | 0 | 0 | ? | ? | 0
O=C(O)C(Cc1c[nH]c2ccccc12)NS(=O)(=O)c1ccccc1 (configuration not stated) | 0 | 0 | 0 | 0 | 0 | 0
CC(=O)Nc1sc(N)nc1-c1ccccc1 | 0 | 0 | 0 | 0 | 0 | 0
CCOC(=O)/C=C1\CN(Cc2cc(OC)c(OC)c(OC)c2)S(=O)(=O)c2ccccc21 | 6.5µM | ? | ? | 10µM | 0 | ?
CCOc1ccc(-c2c(=O)n(O)c3ccccc3[n+]2[O-])cc1 | 13µM | ? | ? | ? | 0 | ?
CS(=O)(=O)c1ccc(C(=O)OCC(=O)NC(=O)C2CCCCC2)cc1[N+](=O)[O-] | ? | ? | ? | 9.2µM | 0 | 11µM
CC1CCN(CC(CS(=O)(=O)c2ccc([N+](=O)[O-])cc2)N2CCC(C)CC2)CC1 (configuration not stated) | 2.31µM | 0 | ? | 2.06µM | 0 | 0
CSc1ccc(CN2CCC(Oc3cccc(C(=O)N4CCCC4)c3)CC2)cc1 | 18.4µM | 0 | ? | 20.6µM | 0 | 0
O=C(NCCc1ccc(F)cc1)c1cc(=O)[nH]c2ccccc12 | - | - | - | - | 0 | -
CC1(C)CC(=O)C(C=Nc2ccc(N)cc2)=C(O)C1 | 0 | ? | 0 | 0 | 0 | 0
O=C(Cn1cnc(NC(=O)c2ccccc2)n1)NCc1ccccc1 | - | - | - | - | 0 | -
CCOC(=O)c1sc(N2N=C(C)C(N=Nc3cccc(C)c3)C2=O)nc1C (configuration not stated) | ? | ? | 0 | ? | 0 | 11.2µM
SMILES | DT40 TDP1 no CPT | VP16 counter | ELG1 DNA repair | TDP1 cell CPT | 12-LOX inh | RORgamma inh
COc1ccc(-c2cc(C(=O)OCC(=O)N3CCOCC3)c3ccccc3n2)cc1 | ? | - | 21µM | 0 | 0 | -
COc1ccc(/C=N/NC(=O)c2ccc3nc[nH]c3c2)c(OC)c1 | ? | 0 | 0 | 4.61µM | 0 | 0
CCOC(=O)c1[nH]c(C)c(C(=O)Nc2ccc3c(c2)OCCO3)c1C | 0 | 0 | ? | 0 | 0 | 0
Cc1ccc(C(=O)/C=C/c2ccc3ncccc3c2)cc1 | 29µM | ? | ? | 18µM | 0 | ?
CCC1CCCCN1c1nc(-c2ccncc2)nc2ccccc12 (configuration not stated) | ? | 0 | ? | 29.1µM | 0 | ?
O=C(OCc1ccc(F)cc1)C(c1ccccc1)N1CCC(O)CC1 (configuration not stated) | - | - | - | - | 0 | -
Cn1ncc2c(N3CCN(S(N)(=O)=O)CC3)nc(C3CCCC3)nc21 | - | - | - | - | 0 | -
Cc1cc(Cl)ccc1OCCCc1n[nH]c(=S)n1Cc1ccco1 | - | - | - | - | 17.8µM | -
CCCc1c(C(=O)N2CCN(c3ccccc3OC)CC2)cnn1-c1ccccc1 | 18.4µM | 0 | 16.4µM | ? | ? | 0
CCCN(CC1CC1)C(=S)NC(=O)C1CC1 | 0 | 13µM | 0 | 0 | 0 | 4µM
Nc1ccc(NC(=O)c2cccc(C(=O)Nc3ccc(N)cc3Cl)c2)c(Cl)c1 | 16µM | 0 | 0 | 18µM | 0 | 0
CC1(C)C(c2ccco2)=[N+]([O-])C2(CCCCC2=O)N1O (configuration not stated) | 0 | 0 | 0 | 0 | ? | 0
O=C(CCc1cccnc1)N1CCCC(CCc2cccc(F)c2)C1 (configuration not stated) | - | - | - | - | 0 | -
O=C(Cc1cccc(F)c1)N1CCCCCC1c1nnc(-c2ccccc2)o1 (configuration not stated) | - | - | - | - | 0 | -
C=CCSc1nnc(-c2cnn(-c3ccccc3)c2-n2cccc2)n1C | 0 | 0 | 0 | 0 | 0 | 0
CC(C)(C)C(=O)NCCc1nc2ccccc2n1CCCCOc1ccccc1 | 16µM | - | - | ? | 0 | -
CCNC(=S)N/N=C/c1ccc(OCCOc2ccccc2C)cc1 | 0 | 10µM | 0 | ? | 0 | 4.47µM
COc1ccc(C)cc1CN(C)C(=O)NCc1ccc(S(=O)(=O)N2CCCCC2)cc1 | - | - | - | - | 0 | -
CC(=O)c1cccc(NC(=O)c2cc(C3CC3)nc3ccccc23)c1 | - | - | - | - | 0 | -
O=C(Cn1cc(SCc2c(F)cccc2Cl)c2ccccc21)N1CCCCCC1 | ? | - | - | 23µM | 0 | -
CCC(C)(C)C1CCC2(CC1)NC(=O)N(CC(=O)NC(C)CCc1ccccc1)C2=O (configuration not stated) | 12µM | - | 0 | ? | 0 | -
COc1ccc(N(C(=O)c2snc(C(N)=O)c2N)C(C(=O)NC2CCCC2)c2ccc(F)cc2)c(OC)c1 (configuration not stated) | ? | ? | 0 | 0 | 0 | 0
CCN(CC)C(=S)SCC(=O)Nc1nc(=O)c2ccccc2s1 | 0 | 11µM | ? | ? | ? | ?
CN=c1sc2c(n1C)C(=O)c1ccccc1C2=O | 5.8µM | - | - | 4.1µM | 0 | -
CNC(=S)NNC(=O)CSCc1c(Cl)cccc1Cl | ? | 20µM | 0 | 0 | 0 | 11µM
COC(=O)c1c(F)c(F)c(Oc2ccc(C(C)=O)cc2)c(F)c1F | - | - | - | - | 0 | -
